Compound activity as filed in PubChem.
HCV inh: HCV inhibition | Huh7.5.1 HCVcc-Cre infection, luciferase reporter, 44 h | Potency, µM (doses to about 41.8 µM), inactives show at the highest dose activity change, negative = inhibition, most hits filed as inhibitors | 340,000 compounds, 3.4% hits; active = well fitted inhibition curve with a large enough effect; inconclusive = small, poorly fitted or top-dose-only effect, or another doubt; inactive = no such curve, though single readings can be large or run the other way; also: potency is read from the fitted curve at half-maximal effect
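Compounds are dispensed onto cells plated 4 h earlier at 1,000 per well, with HCVcc-Cre virus (about 0.5 moi) added next. Following 44 h of culture, luminescent signal is measured for 15 sec after 15 min with substrate at room temperature.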
HCMV antiviral: human cytomegalovirus inhibition; HFF cells, HCMV-luciferase reporter, 72 h; hits give low values; activity change, negative = inhibition, % at 57.5 µM; 410,000 compounds, 4.5% hits; AID 1259415; in the data active = activity change below about -60%; inconclusive = no clear call, values can overlap the other calls; inactive = above about -39%
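After 16 h attachment at 37C, HFF cells received test compound and HCMV-luciferase (1 PFU/cell); reporter luminescence read 72 h later, data normalized against buffer-only and known inhibitor Salinomycin.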
VACV mCherry inh: vaccinia inhibition (mCherry reporter); Potency, µM (top dose mostly 36.5 µM), without a hit: at the highest dose activity change, negative = inhibition, most hits filed as inhibitors; Vaccinia virus mCherry reporter infection, fluorescence; AID 720579; 310,000 compounds, 0.63% hits; calls by dose curve; tested in A549 cells; also: potency is read from the fitted curve at half-maximal effect; nearly all actives have a fitted effect of over 35% in size
MARV entry inh: blocks Marburg virus binding to or entry into cells; AID 540276; Marburg virus pseudotyped entry inhibition, cell reporter; 300,000 compounds, 1.8% hits; Potency, µM (series often up to 37.8 µM), without a hit: at the highest dose activity change, negative = inhibition, most hits filed as inhibitors; calls by dose curve; tested in HEK293 cells; also: potency is read from the fitted curve at half-maximal effect
VACV Venus inh: vaccinia inhibition (Venus reporter); 330,000 compounds, 0.46% hits; AID 720580; Potency, µM (series often up to 36.5 µM), for the others: at the highest dose activity change, negative = inhibition, actives largely listed as inhibitors; Vaccinia virus Venus reporter expression, fluorescence; calls by dose curve; tested in A549 cells; also: potency is read from the fitted curve at half-maximal effect; nearly all actives have a fitted effect of over 30% in size
LASV entry inh: Lassa virus entry inhibition | Lassa virus pseudotype entry inhibition, cell reporter | Potency, µM (highest dose often 37.9 µM), inactives show at the top dose activity change, negative = inhibition, hits mostly inhibitors | 300,000 compounds, 1.2% hits | AID 540256; calls by dose curve; tested in HEK293 cells; also: potency is read from the fitted curve at half-maximal effect; nearly all actives have a fitted effect of over 50% in size
* = called active by the depositor; i = inactive; ? = inconclusive; · = no result shown; ! = repeats disagree; [ ] = remark or other dose. A selection: hits, their analogues and other compounds. The true share with any hit is near 7.8%. % is scaled to controls: 0 for no effect and ±100 for the full control effect.

SMILES	HCV inh	HCMV antiviral	VACV mCherry inh	MARV entry inh	VACV Venus inh	LASV entry inh
CCCCCCOc1ccc(/C(C)=N/NC2=NCCN2)cc1[N+](=O)[O-]	32µM*	?	·	·	·	·
Cc1c(CCOC(=O)C2C3CC4CC(C3)CC2C4)sc[n+]1CC(=O)c1ccc(Br)cc1 (stereo not given)	?	-103*!	·	?	?	-23%
CCc1ccc(CNC(=O)C2CCCN(c3nnc(C)c4c(C)n(-c5ccccc5)nc34)C2)cc1 (stereo not given)	1%	-108*	-26%	·	-18%	-24%[46.1 µM]
CCn1cc(C(=O)N2CCN(c3cc(Cl)ccc3C)CC2)c(=O)c2cc(S(=O)(=O)N3CCOCC3)ccc21	·	1	-17%	-26%[46.1 µM]	-29%	-4%[46.1 µM]
Cc1cccc(C(=O)Nc2ccc(S(=O)(=O)N3CCC(c4nc5ccccc5s4)CC3)cc2)c1	·	-9	-1%	1%[46.1 µM]	-22%	12%[46.1 µM]
O=C(CSc1nc2ccsc2c(=O)n1Cc1ccccc1F)NCc1ccccc1Cl	·	-91*	2%	·	-5%	-2%[46.1 µM]
CC(C)(C)c1ccc(Cn2nnc3c(=O)[nH]c(C4CCN(C(=O)Cc5cccs5)CC4)nc32)cc1	-21%	?	·	8.2µM*	·	?
COc1ccc(C(=O)N2CCc3ccc(NC(=O)c4ccccn4)cc3C2)cc1F	11µM*	-89*	·	·	·	·
C=CCNC(=O)CSc1nnc(C(CC)N(C)C)n1C1CCCCC1 (stereo not given)	23%	0	·	·	·	·
Cc1cc(C)c(/C=C/c2onc(C)c2S(=O)(=O)N2CCC(C(=O)Nc3ccc(Cl)c(C(F)(F)F)c3)CC2)c(C)c1	·	-97*	-17%[7.34 µM]	·	-12%[7.34 µM]	25%[46.1 µM]
COc1cc(/C=C2\SC(=O)NC2=O)ccc1Oc1ccc([N+](=O)[O-])cc1[N+](=O)[O-]	-5%	-75*	-24%	1%[46.1 µM]	-5%	-25%
COc1ccc(C(=O)C2CCN(C(=O)c3ccc(OC)cc3)CC2)cc1	7.9µM*	?	-23%	?	?	?
COc1ccc(OC)c(NC(=O)CSC2=Nc3ccccc3C3=NC(CC(=O)NCc4ccc5c(c4)OCO5)C(=O)N23)c1 (stereo not given)	·	-6	-9%	·	-7%	-20%[46.1 µM]
Cc1ccc(NC(=O)CN2C(=O)CCn3nc(-c4cccn4C)cc32)cc1	·	24	2%	·	11%	19%[46.1 µM]
O=Nc1c(O)[nH]c2ccc(Cl)c(Cl)c12	-10%	-3	14µM*	?	?	4%[46.1 µM]
CN(C)S(=O)(=O)c1ccc(C(=O)NCCSc2c(-c3ccc(Cl)cc3)[nH]c3ccccc23)cc1	·	-38	-23%	?	-27%	?
COc1ccc2c(c1)CCc1c(C(=O)Nc3c(C)nn(Cc4ccccc4)c3C)noc1-2	8.9µM*	-67*!	?	12%[46.1 µM]	?	6%[46.1 µM]
CC(=O)Nc1cccc(NC(=O)c2ccco2)c1	-2%	-19	·	-1%	·	7%
Cc1cc(C)c(C#N)c(SCc2ccccc2[N+](=O)[O-])n1	-23%	-97*	i	-7%	-4%	0%
Cc1cc(C)c(CN2CCC3(CCC(CNC(=O)c4ccn(C)n4)O3)CC2)cc1C (stereo not given)	·	·	i	·	0%	·
CCOC(=O)CC1CCCCN1C(=O)c1ccc2oc(CCc3ccccc3)nc2c1 (stereo not given)	10µM*	-35	·	·	·	·
COc1ccc(S[C@]2(c3nc(C)no3)CC(=O)N[C@@H]2c2ccc(OC)cc2)cc1	·	-2	·	·	·	·
COC(=O)C1=C(C)N(CCC(C)O)C(=O)N(C(C)=O)C1c1ccccc1 (stereo not given)	·	·	·	5%[14.2 µM]	·	?
COc1ccccc1OCCN1CSC(=S)N(C)C1	20%	-74*	-19%	?	-11%	7%
CCCCC(=O)Nc1nnc(S(=O)(=O)N(CC)c2cc(C)cc(C)c2)s1	·	-12	-13%	·	-6%	-25%[46.1 µM]
SMILES	HCV inh	HCMV antiviral	VACV mCherry inh	MARV entry inh	VACV Venus inh	LASV entry inh
Cc1ccc(S(=O)(=O)N2C[C@H]3n4c(=O)ccc(=O)n4C[C@H](OC(=O)Nc4cccs4)[C@@]3(O)C2)cc1	·	5	?	·	-24%	·
CC(=O)c1cccc(Nc2nc(-c3ccccc3)cs2)c1	2.5µM*	48	-30%	?	?	?
Cc1ccc(NS(=O)(=O)c2cc(C(=O)NCCSC3CCCCC3)ccc2C)cc1	?	-32	·	?	·	?
CN(C)C(=O)CCc1ccc2c3c([nH]c2c1)[C@]1(CCC2CCCC2)[C@@H](C(=O)N2CCOCC2)C[C@H](CC(=O)NCCN2CCOCC2)C(=O)N1CC3	0.32µM*	-19	-11%	·	-8%	·
COc1ccc2[nH]c(C)c(CCN(Cc3cccs3)C(=S)Nc3ccc(F)cc3)c2c1	11µM*	·	?	·	-21%	·
COc1ccc(C(=O)C(Cc2ccccc2)N(C)C)cc1 (stereo not given)	-3%	-5	·	2%	·	14%
COc1ccc(Br)cc1C(=O)Nc1ccc(O)cc1	4µM*	-6	-12%	25%	-3%	-10%
CCCCOc1ccc(C(=O)C(CN2CCOCC2)c2ccccc2)cc1 (stereo not given)	?	-107*	16µM*	?	?	?
Nc1cc2c(cc1Cl)-c1ccc([N+](=O)[O-])cc1C2=NO	5.6µM*	?	i	?	17%	1%
CC(C)C(=O)Nc1cccc(S(=O)(=O)c2cccc(NC(=O)C(C)C)c2)c1	?	-25	·	?	?	0.63µM*
O=C(COc1ccccc1F)N1CCCc2ccccc21	13%	0	i	2%	-16%	16%
Cc1cc(C)cc(NC(=O)CN2CCC(NC(=O)c3cccc(F)c3)CC2)c1	6%	50	-8%	-22%	?	-3%
CCCCN(C)CCNC(=O)c1cc2c(=O)n(C)c3ccccc3c2n1C	·	140	-6%[7.34 µM]	-26%[46.1 µM]	-12%[7.34 µM]	21%[46.1 µM]
C/C(=N/Nc1nc(C)cc(-c2ccccc2)n1)c1ccco1	?	42	?	0%[46.1 µM]	-18%	?
CCSc1cc(N2CCCC2)nc(-c2cccc(C)c2)n1	?	-62*	i	?	1%	?
CCOC(=O)c1ccc(NC(=O)COc2ccccc2CNCCc2ccccc2)cc1	?	-65*	·	·	·	·
COc1ccc(CNC(=O)CN(c2cc(C(F)(F)F)ccc2Cl)S(C)(=O)=O)cc1	·	3	13%	?	13%	-10%[46.1 µM]
Cc1ccccc1Nc1cc(C(=O)NCCCN2CCN(c3cccc(Cl)c3)CC2)c2ccccc2n1	·	?	-29%	·	?	?
COc1ccc(NC(=O)CCS(=O)(=O)c2ccc3c(c2)n(C)c(=O)c(=O)n3C)cc1Cl	·	16	?	10%[46.1 µM]	?	-2%[46.1 µM]
Nc1ccc2c(c1)C(=O)c1cc([N+](=O)[O-])ccc1-2	-8%	-7	-11%	2%	7%	27%
